FBW7 act = activators of human E3 ligase FBW7; Q969H0; AlphaScreen FBW7–phospho-cyclin E peptide binding, activator screen; normalized activity (activation), % at 26.1 µM; hit rate 0.13% among 650,000; AID 1259310; in the data active = normalized activity above about 1.9%;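 note: purified mutant Fbw7 with reduced substrate affinity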
Target sequence (Q969H0 whole entry, looked up): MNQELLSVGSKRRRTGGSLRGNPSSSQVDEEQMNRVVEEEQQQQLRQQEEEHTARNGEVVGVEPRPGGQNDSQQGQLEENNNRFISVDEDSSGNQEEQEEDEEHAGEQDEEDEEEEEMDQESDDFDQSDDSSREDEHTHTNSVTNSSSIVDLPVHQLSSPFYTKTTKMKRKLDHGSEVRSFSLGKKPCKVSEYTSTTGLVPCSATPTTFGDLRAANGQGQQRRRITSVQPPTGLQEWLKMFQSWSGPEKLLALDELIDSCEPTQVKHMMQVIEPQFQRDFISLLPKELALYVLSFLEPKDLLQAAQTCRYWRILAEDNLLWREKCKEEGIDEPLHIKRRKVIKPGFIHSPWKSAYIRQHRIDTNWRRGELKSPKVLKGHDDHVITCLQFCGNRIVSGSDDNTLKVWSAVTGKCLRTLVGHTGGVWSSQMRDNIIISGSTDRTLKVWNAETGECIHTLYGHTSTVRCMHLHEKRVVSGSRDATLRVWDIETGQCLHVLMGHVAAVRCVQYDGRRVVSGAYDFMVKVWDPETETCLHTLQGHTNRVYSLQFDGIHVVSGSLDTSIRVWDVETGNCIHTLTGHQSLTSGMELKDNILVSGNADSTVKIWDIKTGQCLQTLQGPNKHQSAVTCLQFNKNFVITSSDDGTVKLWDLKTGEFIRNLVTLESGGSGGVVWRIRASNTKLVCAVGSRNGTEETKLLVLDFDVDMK
GPR151 activ = human GPR151 activation. hit rate 1% among 650,000. activation, % at 11.2 µM. AID 1508602. PathHunter beta-arrestin GPR151 cells, luminescence. Q8TDV0; in the data active = activation above about 4.9%
TEAD-YAP inh = TEAD-YAP interaction inhibition | HEK-TIYL cells, TEAD-Gal4/YAP UAS-luciferase luminescence | inhibition, % at 9.12 µM | hit rate 1.4% among 640,000 | AID 1259422; in the data active = inhibition above about 32%
MITF primary = inhibitors of human MITF | hit rate 0.91% among 650,000 | AID 1259374 | inhibition, % at 2.6 µM | O75030 | AlphaScreen MITF homodimerization, bead proximity signal; in the data active = inhibition above about 50%
Large screens that a line does not name were inactive. Sampled rows, rich in hits. Any-hit rate of the full collection: about 3.5%.

CCCNc1nc(-c2c(C)nn(C)c2C)nc2c1ncn2-c1ccccc1	none
Clc1ccc(Cl)c(OCCCCN2CCNCC2)c1	none
O=C(O)CCN1C(=O)/C(=C\c2ccccn2)SC1=S	none
CC(C)CN(C(=O)CCl)C1CCS(=O)(=O)C1 (stereo unspecified)	TEAD-YAP inh 66
Cc1ccc(S(=O)(=O)NCc2ccncc2)cc1	TEAD-YAP inh 41
O=C(/C=C/Nc1ccc(F)cc1F)c1cccs1	TEAD-YAP inh 73
CC(C)CCOc1ccc(C(=O)NCCCCCC(=O)O)cc1	TEAD-YAP inh 38
Cc1nc(NCC2COc3ccccc3O2)c2c(C)c(C)sc2n1 (stereo unspecified)	TEAD-YAP inh 47
CCN(CC(=O)Nc1ccccc1C(F)(F)F)CC(=O)Nc1cccc2ccccc12	none
CC(=O)Nc1cc(F)cc(-c2ccnc(Nc3ccc(-n4nc(C)nc4C)cc3)n2)c1	TEAD-YAP inh 45
Cc1cccc(Nc2nc(-c3ccccc3)c3cc(Cl)ccc3n2)c1	none
CCCNc1nc(-c2ccc(OC)nc2)nc2c1ncn2-c1ccccc1	TEAD-YAP inh 33
COCCSc1ccccc1C(=O)Nc1cc(OC)c(Cl)cc1OC	none
O=C(COc1cc(Cl)c(Cl)cc1Cl)Nc1nccs1	TEAD-YAP inh 59
CCOCCCNc1ncnc2c1cnn2C	FBW7 act 1.9
CC(=O)Nc1ccc(Nc2nc(-c3ccc(C(=O)N4CCN(C)CC4)cc3)nc3c2ncn3C2CCCCC2)cc1	none
CN1CCc2cc(C(CNC(=O)Nc3cccc(Cl)c3)N(C)C)ccc21 (stereo unspecified)	TEAD-YAP inh 49
CC(C)CNC(=O)c1ccc2c(c1)CC(c1nc3ccc(-c4ccnc(N)n4)cc3[nH]1)CO2 (stereo unspecified)	FBW7 act 2.3
Cc1ccc(C(C)C)c(OCC(O)Cn2c(C)nc3ccccc32)c1 (stereo unspecified)	TEAD-YAP inh 50
COc1ccc(C2CC(=O)c3c([nH]c(C(=O)OCCSC)c3C)C2)cc1 (stereo unspecified)	none
c1ccc(Oc2cccc(OCCCN3CCNCC3)c2)cc1	none
CC(=O)c1cn(CC(=O)Nc2cccc(C)c2C)c2ccccc12	TEAD-YAP inh 40
CC(=O)Nc1ccccc1OCC(=O)Nc1ccc(C#N)cc1	none
Nc1oncc1-c1ccc(NC(=O)C2COc3ccc(F)cc3C2)cc1 (stereo unspecified)	TEAD-YAP inh 50
COc1ccc(NC(=O)Cn2nnc(-c3ccccc3NC(=O)c3cccs3)n2)cc1	none
CC1(C)CC(=O)C2=C(C1)Nc1ccc3ncccc3c1C2c1cccc(Cl)c1Cl (stereo unspecified)	none
O=C(Nc1ccc(NC(=O)C2CC2)cn1)c1ccco1	TEAD-YAP inh 48
O=C(NCCCN1CCOCC1)c1cnc(N2CCN(c3ncccn3)CC2)c2ccccc12	none
CCCCCC(=O)N1c2ccccc2NC2=C(C(=O)CC(c3ccc(C)cc3)C2)C1c1cccc(F)c1 (stereo unspecified)	none
COc1cc(C2C(C#N)=C3N=C(N)c4c(sc5c4CCCCC5)N3C3=C2C(=O)CCC3)ccc1OCc1ccccc1 (stereo unspecified)	none
CCOc1ccc(N(C(C)C(=O)Nc2ccc(Cl)cc2C)S(C)(=O)=O)cc1 (stereo unspecified)	none
O=C1c2ccccc2C(=O)c2c(O)c([N+](=O)[O-])cc(O)c21	none
O=C(NCc1ccccc1)/C(=C\C=C\c1ccccc1)NC(=O)c1ccc([N+](=O)[O-])cc1	TEAD-YAP inh 56
COc1cc(C)ccc1S(=O)(=O)Oc1cccc2ccc(C)nc12	TEAD-YAP inh 37
Cc1ccc(S(=O)(=O)Nc2ccc3c(c2)C(=O)NC3=O)c(C)c1	none
O=C(N/N=C/c1cc(Br)cc(Br)c1O)c1cccnc1	TEAD-YAP inh 33.2
CCOC(=O)c1c(NC(=O)/C(C#N)=C/c2cccnc2)sc(C)c1C	FBW7 act 2.0
CN(C)c1ccc(-c2nc3ccccc3c(=O)[nH]2)cc1	TEAD-YAP inh 72
O=c1cc(-c2ccccc2)[nH]c2ccccc12	TEAD-YAP inh 46.3

Assay outcomes (PubChem BioAssay)
